Laboratory results published in PubChem BioAssay AID1159580 (chemical genetic matrix, 2015).
The whole screen tested about 5,500 compounds, of which about 2,000 (36%) were called active. Another 18% or so got no clear call; they are omitted. No stated cut-off is given here; in the data, active means normalized growth mostly below about 0.91 (no sharp cut-off); inconclusive means no clear call, values can overlap the other calls; inactive means mostly above about 0.92. Some of the results follow.

Assay: chemical genetic growth profiling, strain panel (AID 1159580);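 further: tested at 20 µM; growth read once vehicle control cultures reached saturation at 30 °C; 1 = growth at the plate median or of vehicle wells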
Details: S. cerevisiae deletion strains, growth OD

Measured: normalized growth

CN(C)CCCO[C@@H]1[C@H]2OC(C)(C)O[C@H]2O[C@@H]1C(O)CO (some centres not stated)
inactive: locus YAL040C, strain CLN3, stronger effect = lower value 1 | locus YCL061C, strain MRC1 (second series), stronger effect = lower value 1 | locus YDR150W, strain NUM1, stronger effect = lower value 1 | locus YDR363W, strain ESC2, stronger effect = lower value 1 | locus YER002W, strain NOP16, stronger effect = lower value 1.02 | locus YGR078C, strain PAC10, stronger effect = lower value 1.01 | locus YJR075W, strain HOC1, stronger effect = lower value 1.01 | locus YNL175C, strain NOP13, stronger effect = lower value 1.01 | locus YNL197C, strain WHI3, stronger effect = lower value 1.03 | locus YNL224C, strain SQS1, stronger effect = lower value 1 | locus YOR083W, strain WHI5 (second series), stronger effect = lower value 1.01 | locus YPL241C, strain CIN2, stronger effect = lower value 1.01
